Reference: the supplement of paper PMC13380429
A number with no mark means an inactive call.

System: Vero E6 infected with SARS-CoV-2
Test: inhibition of SARS-CoV-2 cytopathic effect; higher = more antiviral protection, active = above 15
Conditions: 48 h

Structure (SMILES) | inhibition of SARS-CoV-2 cytopathic effect (1 nM) [%] | inhibition of SARS-CoV-2 cytopathic effect (8.33 nM) [%] | inhibition of SARS-CoV-2 cytopathic effect (100 nM) [%] | inhibition of SARS-CoV-2 cytopathic effect (833.33 nM) [%] | inhibition of SARS-CoV-2 cytopathic effect (10000 nM)
CN1CCCN=C1COC(=O)C(O)(c1ccccc1)C1CCCCC1 (stereo not given) [oxyphencyclimine] | 2.48 | 0.59 | 0.28 | 2.86 | -1.14%
CC1CCN(CCCC(=O)c2ccc(F)cc2)CC1 [melperone] | 1.03 | -0.88 | -1.43 | 0.99 | 2.13%
c1ccc2c(CCNc3ccc(Nc4ccncc4)cc3)c[nH]c2c1 [serdemetan] | -2.3 | -1.01 | -2.55 | -0.64 | 22.1% (active)
O=C(O)c1ccc(NC(=O)[C@H](Cc2ccc(O)cc2)NC(=O)c2ccccc2)cc1 [bentiromide] | -1.4 | 0.94 | -1.51 | -0.68 | 0.39%
CCCCc1ccc(O)cc1O [rucinol] | -2.6 | -3.11 | 2.12 | -0.13 | 0.4%
O=C(CN1CCN(C(=O)c2ccco2)CC1)Nc1cc(C(F)(F)F)ccc1Cl | 0.23 | -4.63 | -0.17 | 1.03 | 5.23%
NC(=O)c1cnc(N[C@@H]2CCCC[C@@H]2N)nc1Nc1cccc(-n2nccn2)c1 | -1.26 | -0.3 | 2.11 | -0.39 | 24.4% (active)
COc1cc2c(cc1C(F)(F)F)N(C(=O)Nc1cc(F)cc(-c3cccnc3)c1)CC2 | 1.91 | 2.35 | 0.87 | 2.32 | 2.45%
CCCCCCCC/C=C\CCCCCCCC(N)=O [oleamide] | -2.29 | -1.34 | -3.82 | 0.76 | 0.18%
O=S(=O)(N[C@H](CO)C(C(F)(F)F)C(F)(F)F)c1ccc(Cl)s1 [begacestat] | -4.03 | -5.1 | -1.3 | -4.51 | -7.85%
CCOC(=O)N1c2ccc(C(F)(F)F)cc2[C@@H](N(Cc2cc(C(F)(F)F)cc(C(F)(F)F)c2)C(=O)OC)C[C@H]1CC | 0.17 | 0.5 | 0.49 | 1.09 | 1.77%
CCCCc1nn(-c2ccccc2C(F)(F)F)c(=O)n1Cc1ccc(-c2ccccc2S(=O)(=O)NC(=O)c2sccc2C)cc1 | 0.19 | -0.03 | 2.56 | -2.77 | -1.65%
c1ccc(CNc2ncnc3[nH]cnc23)cc1 [6-benzylaminopurine] | 0.87 | 0.37 | -1.53 | -1.37 | -1.09%
CCOCC(O)COc1ccc(NC(=O)CC[S+](C)C)cc1 (stereo not given) [suplatast] | 2.01 | -0.4 | -0.49 | 0.97 | 0.31%
O=C(/C=C/c1ccc2ccccc2n1)c1ccncc1 | -4.3 | -0.71 | -2.06 | -1.46 | -3.51%
Cn1nnc(-c2ccc(-c3ccc(N4C[C@H](CO)OC4=O)cc3F)cn2)n1 [tedizolid] | -0.87 | 1.38 | -1.69 | 0.43 | -0.79%
Cc1cccc(Nc2ccccc2C(=O)O)c1C [mefenamic-acid] | -0.88 | 1.67 | 1.5 | -1.03 | -0.56%
CCOc1cc(N)c(Cl)cc1C(=O)NCC1CN(Cc2ccc(F)cc2)CCO1 (stereo not given) [mosapride] | 0.88 | 2.99 | 3.38 | 2.51 | 6.25%
C=CCN1CC[C@]2(C)c3cc(O)ccc3C[C@H]1[C@H]2C | 1.28 | 1.94 | -1.86 | 0.86 | 1.02%
